Measured values published in the supplement of paper PMC4022240.
± gives the standard deviation.

Assays:
Assay in all cases: peptide microarray binding signal (635 nm), min-max normalized on array (fraction of array maximum); higher = stronger binding
Conditions in all cases: peptide region: H3 1-13
[1] = target: T1, HaloTag-ATRX ADD domain (163-292)
T1 chain: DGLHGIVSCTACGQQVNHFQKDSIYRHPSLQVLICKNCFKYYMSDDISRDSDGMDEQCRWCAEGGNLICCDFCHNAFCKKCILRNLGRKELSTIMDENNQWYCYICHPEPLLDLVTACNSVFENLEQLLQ
Protocol: (§1)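 Histone 13-mer peptides were synthesized as cellulose conjugates with a C-terminal 20-atom PEG linker and printed in triplicate on nitrocellulose. The sequence given is the unmodified backbone; PTMs (Kme1/2/3, Kac, Sph/Tph, Rme/Rme2a/Rme2s, Rcit) are listed in the label and the 'peptide modifications' condition. Slides were probed at 4 °C for 1 h with biotin-labelled (HQ)5-HaloTag reader fusions (ATRX-ADD, ING2-PHD) then streptavidin-Alexa647, or with rabbit histone antibodies then anti-rabbit Alexa647. The mean 635 nm signal of the triplicate spots was scaled 0-1 between the lowest and highest values on each array.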

[2] = target: HaloTag-ING2 PHD (mouse Ing2 200-280)
Protocol: as §1

[3] = target: anti-H3K4me3 antibody ab8580
Protocol: as §1

[4] = target: anti-H3K9me3 antibody ab8898
Protocol: as §1

[5] = peptide modifications: H3K4me3 H3K9me3, binder concentration: 1:2,000 dilution
[6] = peptide modifications: H3K4me3 H3K9me3, binder concentration: 1:10,000 dilution
[7] = peptide modifications: H3K4me2 H3K9me1, binder concentration: 1:2,000 dilution
[8] = peptide modifications: H3K4me2 H3K9me1, binder concentration: 1:10,000 dilution
[9] = peptide modifications: H3K9ac H3S10ph, binder concentration: 1:2,000 dilution
[10] = peptide modifications: H3K4me3 H3T6ph, binder concentration: 1:2,000 dilution
[11] = peptide modifications: H3K4me3 H3T6ph, binder concentration: 1:10,000 dilution
[12] = peptide modifications: H3K4me1 H3K9me3, binder concentration: 1:2,000 dilution
[13] = peptide modifications: H3K4me1 H3K9me3, binder concentration: 1:10,000 dilution
[14] = peptide modifications: H3K4me2 H3T6ph, binder concentration: 1:2,000 dilution
[15] = peptide modifications: H3K4me2 H3T6ph, binder concentration: 1:10,000 dilution
[16] = peptide modifications: H3K4me2, binder concentration: 1:2,000 dilution
[17] = peptide modifications: H3K4me2, binder concentration: 1:10,000 dilution
[18] = peptide modifications: H3K9ac, binder concentration: 1:2,000 dilution
[19] = peptide modifications: H3K9ac, binder concentration: 1:10,000 dilution
[20] = peptide modifications: H3K4me2 H3K9me3, binder concentration: 1:2,000 dilution
[21] = peptide modifications: H3K4me2 H3K9me3, binder concentration: 1:10,000 dilution
[22] = peptide modifications: H3K4me3 H3K9me1, binder concentration: 1:2,000 dilution
[23] = peptide modifications: H3K4me3 H3K9me1, binder concentration: 1:10,000 dilution

B1: H3 1-13 A R T Kme3 Q T A R Kme3 S T G G (peptide)
chain: ARTKQTARKSTGG
peptide microarray binding signal ([1]; peptide modifications: H3K4me3 H3K9me3, binder concentration: 50 nM): 0.0752 ± 0.0036 | peptide microarray binding signal ([1]; peptide modifications: H3K4me3 H3K9me3, binder concentration: 500 nM): 0.159 ± 0.022 | peptide microarray binding signal ([2]; peptide modifications: H3K4me3 H3K9me3, binder concentration: 10 nM): 0.582 ± 0.018 | peptide microarray binding signal ([2]; peptide modifications: H3K4me3 H3K9me3, binder concentration: 100 nM): 0.742 ± 0.14 | peptide microarray binding signal [3, 5]: 1 ± 0.19 | peptide microarray binding signal [3, 6]: 1 ± 0.19 | peptide microarray binding signal [4, 5]: 0.46 ± 0.11 | peptide microarray binding signal [4, 6]: 0.321 ± 0.037

B2: H3 1-13 A R T Kme2 Q T A R Kme S T G G (peptide)
chain: ARTKQTARKSTGG
peptide microarray binding signal ([1]; peptide modifications: H3K4me2 H3K9me1, binder concentration: 50 nM): 0.0128 ± 0.00075 | peptide microarray binding signal ([1]; peptide modifications: H3K4me2 H3K9me1, binder concentration: 500 nM): 0.0286 ± 0.0013 | peptide microarray binding signal ([2]; peptide modifications: H3K4me2 H3K9me1, binder concentration: 10 nM): 0.656 ± 0.061 | peptide microarray binding signal ([2]; peptide modifications: H3K4me2 H3K9me1, binder concentration: 100 nM): 0.43 ± 0.13 | peptide microarray binding signal [3, 7]: 0.365 ± 0.067 | peptide microarray binding signal [3, 8]: 0.152 ± 0.018 | peptide microarray binding signal [4, 7]: 0.00797 ± 0.0012 | peptide microarray binding signal [4, 8]: 0.00398 ± 0.00019

B3: H3 1-13 A R T K Q T A R Kac Sph T G G (peptide)
chain: ARTKQTARKSTGG
peptide microarray binding signal ([1]; peptide modifications: H3K9ac H3S10ph, binder concentration: 500 nM): 0.0136 ± 0.00075 | peptide microarray binding signal ([2]; peptide modifications: H3K9ac H3S10ph, binder concentration: 100 nM): 0.0173 ± 0.0011 | peptide microarray binding signal [3, 9]: 0.000925 ± 2.1e-05 | peptide microarray binding signal [4, 9]: 0.00113 ± 0.00013

B4: H3 1-13 A R T Kme3 Q Tph A R K S T G G (peptide)
chain: ARTKQTARKSTGG
peptide microarray binding signal ([1]; peptide modifications: H3K4me3 H3T6ph, binder concentration: 50 nM): 0.00724 ± 0.0003 | peptide microarray binding signal ([1]; peptide modifications: H3K4me3 H3T6ph, binder concentration: 500 nM): 0.0154 ± 0.0024 | peptide microarray binding signal ([2]; peptide modifications: H3K4me3 H3T6ph, binder concentration: 10 nM): 0.169 ± 0.048 | peptide microarray binding signal ([2]; peptide modifications: H3K4me3 H3T6ph, binder concentration: 100 nM): 0.484 ± 0.12 | peptide microarray binding signal [3, 10]: 0.323 ± 0.064 | peptide microarray binding signal [3, 11]: 0.404 ± 0.061 | peptide microarray binding signal [4, 10]: 0.0262 ± 0.0036 | peptide microarray binding signal [4, 11]: 0.00865 ± 0.0019

B5: H3 1-13 A R T Kme Q T A R Kme3 S T G G (peptide)
chain: ARTKQTARKSTGG
peptide microarray binding signal ([1]; peptide modifications: H3K4me1 H3K9me3, binder concentration: 50 nM): 0.253 ± 0.034 | peptide microarray binding signal ([1]; peptide modifications: H3K4me1 H3K9me3, binder concentration: 500 nM): 0.336 ± 0.03 | peptide microarray binding signal ([2]; peptide modifications: H3K4me1 H3K9me3, binder concentration: 10 nM): 0.335 ± 0.065 | peptide microarray binding signal ([2]; peptide modifications: H3K4me1 H3K9me3, binder concentration: 100 nM): 0.547 ± 0.039 | peptide microarray binding signal [3, 12]: 0.243 ± 0.018 | peptide microarray binding signal [3, 13]: 0.101 ± 0.049 | peptide microarray binding signal [4, 12]: 0.4 ± 0.096 | peptide microarray binding signal [4, 13]: 0.275 ± 0.034

B6: H3 1-13 A R T Kme2 Q Tph A R K S T G G (peptide)
chain: ARTKQTARKSTGG
peptide microarray binding signal ([1]; peptide modifications: H3K4me2 H3T6ph, binder concentration: 50 nM): 0.00636 ± 7.4e-05 | peptide microarray binding signal ([1]; peptide modifications: H3K4me2 H3T6ph, binder concentration: 500 nM): 0.0142 ± 0.0017 | peptide microarray binding signal ([2]; peptide modifications: H3K4me2 H3T6ph, binder concentration: 10 nM): 0.139 ± 0.025 | peptide microarray binding signal ([2]; peptide modifications: H3K4me2 H3T6ph, binder concentration: 100 nM): 0.385 ± 0.012 | peptide microarray binding signal [3, 14]: 0.0372 ± 0.011 | peptide microarray binding signal [3, 15]: 0.0131 ± 0.0018 | peptide microarray binding signal [4, 14]: 0.00426 ± 0.0013 | peptide microarray binding signal [4, 15]: 0.00271 ± 0.00042

B7: H3 1-13 A R T Kme2 Q T A R K S T G G (peptide)
chain: ARTKQTARKSTGG
peptide microarray binding signal ([1]; peptide modifications: H3K4me2, binder concentration: 50 nM): 0.00564 ± 0.00013 | peptide microarray binding signal ([1]; peptide modifications: H3K4me2, binder concentration: 500 nM): 0.0118 ± 0.00057 | peptide microarray binding signal ([2]; peptide modifications: H3K4me2, binder concentration: 10 nM): 0.0623 ± 0.0073 | peptide microarray binding signal ([2]; peptide modifications: H3K4me2, binder concentration: 100 nM): 0.0581 ± 0.0074 | peptide microarray binding signal [3, 16]: 0.03 ± 0.01 | peptide microarray binding signal [3, 17]: 0.0164 ± 0.0011 | peptide microarray binding signal [4, 16]: 0.00156 ± 0.00023 | peptide microarray binding signal [4, 17]: 0.00115 ± 2e-05

B8: H3 1-13 A R T K Q T A R Kac S T G G (peptide)
chain: ARTKQTARKSTGG
peptide microarray binding signal ([1]; peptide modifications: H3K9ac, binder concentration: 50 nM): 0.0143 ± 0.00037 | peptide microarray binding signal ([1]; peptide modifications: H3K9ac, binder concentration: 500 nM): 0.0461 ± 0.0053 | peptide microarray binding signal ([2]; peptide modifications: H3K9ac, binder concentration: 10 nM): 0.0431 ± 0.012 | peptide microarray binding signal ([2]; peptide modifications: H3K9ac, binder concentration: 100 nM): 0.0776 ± 0.0087 | peptide microarray binding signal [3, 18]: 0.00276 ± 0.00088 | peptide microarray binding signal [3, 19]: 0.00171 ± 7.1e-05 | peptide microarray binding signal [4, 18]: 0.00554 ± 0.00013 | peptide microarray binding signal [4, 19]: 0.00185 ± 0.00011

B9: H3 1-13 A R T Kme2 Q T A R Kme3 S T G G (peptide)
chain: ARTKQTARKSTGG
peptide microarray binding signal ([1]; peptide modifications: H3K4me2 H3K9me3, binder concentration: 50 nM): 0.133 ± 0.011 | peptide microarray binding signal ([1]; peptide modifications: H3K4me2 H3K9me3, binder concentration: 500 nM): 0.21 ± 0.019 | peptide microarray binding signal ([2]; peptide modifications: H3K4me2 H3K9me3, binder concentration: 10 nM): 1 ± 0.17 | peptide microarray binding signal ([2]; peptide modifications: H3K4me2 H3K9me3, binder concentration: 100 nM): 1 ± 0.088 | peptide microarray binding signal [3, 20]: 0.491 ± 0.058 | peptide microarray binding signal [3, 21]: 0.325 ± 0.12 | peptide microarray binding signal [4, 20]: 0.429 ± 0.054 | peptide microarray binding signal [4, 21]: 0.369 ± 0.044

B10: H3 1-13 A R T Kme3 Q T A R Kme S T G G (peptide)
chain: ARTKQTARKSTGG
peptide microarray binding signal ([1]; peptide modifications: H3K4me3 H3K9me1, binder concentration: 50 nM): 0.0117 ± 0.0004 | peptide microarray binding signal ([1]; peptide modifications: H3K4me3 H3K9me1, binder concentration: 500 nM): 0.025 ± 0.0009 | peptide microarray binding signal ([2]; peptide modifications: H3K4me3 H3K9me1, binder concentration: 10 nM): 0.411 ± 0.074 | peptide microarray binding signal ([2]; peptide modifications: H3K4me3 H3K9me1, binder concentration: 100 nM): 0.338 ± 0.07 | peptide microarray binding signal [3, 22]: 0.484 ± 0.13 | peptide microarray binding signal [3, 23]: 0.592 ± 0.25 | peptide microarray binding signal [4, 22]: 0.108 ± 0.018 | peptide microarray binding signal [4, 23]: 0.0413 ± 0.0047
